# ChEMBL document CHEMBL4888484, “Replenishing the malaria drug discovery pipeline: Screening and hit evaluation of the MMV Hit Generation Library 1 (HGL1) against asexual blood stage Plasmodium falciparum ,using a nano luciferase reporter read-out” (2022)
# The campaign covered roughly 150,000 compounds. About 540 (0.36%) showed an effect of 50% or more. This excerpt belongs to a sample that is enriched for strong results.
# Test system: Plasmodium falciparum
# Test: Primary screen in NF54 nanoGlo assay, in single point, at 2uM, 72h; a lower Z score goes with more inhibition
# Format: functional, Erythrocyte
# Conditions: timepoint 72 hour
SMILES,% Inhibition,Z score
CCCC1CCC(c2ccc(OC(=O)c3cccc(C(=O)OC)n3)cc2)CC1 (stereo unspecified),-10%,1.93
Nc1nc(C2CC(N)C2)cc(N2CCC(Oc3ccccc3Cl)CC2)n1 (stereo unspecified),50%,-7.79
CC1(C)C2CCC1(C)C(OC(=O)CN1CCCCCC1)C2 (stereo unspecified),0%,-0.02
FC(F)(F)C1CN(c2nc(-c3ccccn3)nc3c2CCC3)C1,75%,-13.36
Cc1nccc(-c2cc(O)cc(CC[C@H]3CCCCN3)c2)n1,-12%,2.52
O=C(N[C@@H]1C[C@H]1C1CCCCC1)N1CCC(N2CCCCC2)C1 (stereo partly specified),-9%,1.45
CC(C)c1nccn1CCC(=O)N1CC[C@H](N)C1,6%,-0.94
COc1cccc(NC(=O)Cc2c(C)nn(-c3nc(-c4ccc(C)cc4)cs3)c2C)c1,-13%,1.45
CCc1cc(=O)[nH]c(-n2nc(C3CC3)cc2NC(=O)C2CCCCC2)n1,86%,-14.68
Cc1csc(NC(=O)c2cc(-c3ccccc3)on2)n1,-6%,1.01
CCn1nccc1-c1cnc2nc(C)nn2c1,-6%,0.88
FC(F)(F)c1ccc(-c2nc(CN(Cc3ccccc3)Cc3ccccc3)cs2)cc1,0%,0.08
COC(=O)c1cn(CCc2cn3ccccc3n2)cc2c(O)nnc1-2,-7%,0.84
CC12CN(S(=O)(=O)c3ccccc3)C3(C(=O)O)CC1CCC23C (stereo unspecified),6%,-0.98
FC(F)(F)c1cnc(N2CCOC3(CCOCC3)CC2)s1,105%,-19.68
COc1cc(C=C(C(=O)Nc2ccccc2F)C(=O)Nc2ccccc2F)ccc1OCC(=O)Nc1cccc(C(F)(F)F)c1,80%,1.63
CC(=O)N1CCC(C(NC(=O)c2cccs2)C(=O)N2CCCCC2C)CC1 (stereo unspecified),4%,-0.78
Cc1ccc(OS(=O)(=O)c2ccc3c(c2)NC(=O)CO3)c(Br)c1,-5%,0.38
Cn1nc(C2CCCC2)cc1NC(=O)c1ccc(OCC(=O)O)cc1,1%,-0.23
Cc1ccc(C(=O)Nc2c(C)nc(N3CCOCC3)nc2C)cc1C,13%,-2.05
CN1CCC(NC(=O)NCC2(CO)CCC2)C1c1ccccc1 (stereo unspecified),-12%,2.33
Cc1ccc(S(=O)(=O)Nc2ccc(C)n(CC(=O)NCC(C)C)c2=O)cc1,-22%,3.01

SMILES,% Inhibition,Z score
Cc1ccc(N2CCC(NCCCn3cccn3)CC2)cc1Cl,-5%,0.81
O=C(O)CN1CCC[C@H](c2nc(-c3ccccc3)c[nH]2)C1,-8%,0.94
Cc1ccsc1CNc1ccccc1C(=O)NCc1ncc[nH]1,2%,-0.38
Cn1cncc1CCN1CCC[C@H](NC(=O)OC(C)(C)C)C1,-12%,1.84
CN(C)c1nc(N)cc(-c2ccc(-n3cccn3)cc2)n1,-1%,0.21
CCN(CC)c1ncc(CN2CC[C@H](NS(C)(=O)=O)C2)s1,-14%,1.85
Cn1c(-c2ccc(Br)cc2)c[n+](CC(=O)c2ccc(Br)cc2)c1N,41%,0.35
CC(C)(C)CN(CC(=O)O)C(=O)Cc1ccccc1F,-9%,1.82
COc1ccc(-c2n[nH]c3c2C(=O)C[C@@H](c2ccccc2)C3)cc1,-5%,0.48
c1ccc(COC[C@H](Nc2ncnc3ccccc23)c2ccccc2)cc1,-12%,1.08
OCCOc1cncc(N2CCOC3(CCCCCC3)C2)n1,8%,-0.67
Cc1cnn(CCCNC(=O)C[C@H]2COCCN2Cc2ccc(C)o2)c1,-20%,2.24
Cc1nn(C)cc1-c1nn(-c2nc(C3CC3)cc(C(F)(F)F)n2)c(-c2cn(C)nc2C)c1C,46%,0.79
Cc1cc2[nH]c(=O)[nH]c2cc1S(=O)(=O)NC1CCCCC1,-5%,0.69
CN(C)C(=NCCC1CCCC1)N(C)C,-7%,0.94
CC(=O)c1cccc(-c2ccc3c(cnn3CC(=O)Nc3ccnn3C)c2)c1,-12%,1.94
Oc1ccccc1CNc1cccc2cccnc12,96%,-8.95
NC(=O)c1n[nH]c2ccc(NC(=O)c3nn(-c4ccccc4)c(=O)c4ccccc34)cc12,-3%,0.31
CCN(CC)C(=O)c1cnc2snc(C)c2c1N1CCC(C(=O)Nc2ccc(Br)c(C)c2)CC1,1%,-0.18
COc1cccc(OC2CN(C[C@H]3COc4ccccc4O3)C2)c1,3%,-0.59
O[C@H]1CCN(Cc2cccc(OCCCCN3CCOCC3)c2)C[C@@H]1O,4%,-0.63
